The list is not random: actives were taken first. Their share in the collection is about 3.9%.
CF NFkB block – inhibitors of PAF-induced NF-kB signaling, primary screen, cell-based, GFP fluorescence, uHTS | KKLEB NF-kB-GFP reporter, GFP fluorescence overnight | inhibition, % at 5 µM | hit rate 0.86% among 360,000 | AID 588850, 2011;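 active means at least 50% inhibition at 5 µM, scaled per plate between neutral and stimulator controls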;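 further: PAF is a Pseudomonas aeruginosa culture filtrate used as stimulus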
KKLEB cytotox – cytotoxicity in KKLEB CF airway cells, primary screen, cytotoxicity control for CF NF-kB inhibitor project, cell-based, uHTS, fluorescence assay plates; KKLEB CF airway cells viability, ATPlite luminescence, overnight; active compounds read low; cells stimulated with P. aeruginosa culture filtrate; activity change (cytotoxicity), % at 5 µM; hit rate 0.36% among 360,000;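 active means corrected activity change at or below -50% at 5 µM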
TROY signal inh – inhibitors of TROY-driven NF-kB signaling, primary screen, Q293 LMP1-TROYcd cells, NF-kB luciferase, uHTS | Q293 LMP1-TROYcd NF-kB luciferase reporter, 4 h | inhibition, % at 10 µM | hit rate 0.98% among 360,000;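 active means compounds whose plate-normalised and pattern-corrected inhibition of the luciferase reporter signal at the single screening dose is 50% or more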
Peg3 prom inh – Peg3 promoter-driven luciferase inhibitors, primary screen, cell-based, HeLa, luciferase luminescence; HeLa PEG-Prom luciferase reporter, overnight; inhibition, % at 20 µM; hit rate 1.7% among 360,000;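 active means inhibition of at least 50% at 20 µM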
HIF-2a block – HIF-2a reporter inhibitors, primary screen, luminescence, 786-0 RCC cells | 786-0 RCC cells HIF-2a reporter, luciferase luminescence, overnight | inhibition, % at 18.8 µM | hit rate 0.72% among 360,000 | AID 624352, 2012;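 active means inhibition of the luminescence signal of 40% or more relative to plate controls, in a single-dose primary screen at 18.75 µM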
TWEAK Fn14 block – inhibitors of TWEAK-Fn14 signaling, primary screen, luciferase reporter cells, uHTS | TWEAK-stimulated Fn14 reporter cells, luciferase luminescence, 8 h | inhibition, % at 10 µM | hit rate 2% among 360,000; in the data active means inhibition above about 50%
Each line names hits and unclear results; the compound was inactive in the other large screens.

Cc1cc(NC(=O)c2cccc(S(=O)(=O)N3CCCCCC3)c2)n(-c2ccccn2)n1	TWEAK Fn14 block 52
CC(C)NC(=O)c1ccc2c3n(nc2c1)-c1ccccc1CO3	TWEAK Fn14 block 58
Cc1cc(F)ccc1C(O)c1ncc(-c2ccc(Oc3ccccc3)cc2)[nH]1 (configuration not stated)	none
O=C(NC(=S)Nc1ccc(F)cc1)c1ccc2c(c1)OCCO2	none
Cc1cc(C(=O)COc2cccnc2[N+](=O)[O-])c(C)n1Cc1ccco1	none
C/C(=N\N(Cc1ccccc1)c1ccccc1)c1ccncc1	CF NFkB block 58, KKLEB cytotox -57
O=C1Nc2ccccc2N(O)N1c1ccc(Cl)c(Cl)c1	none
COc1ccc(NC(=O)C2=Cc3ccccc3OC2)cc1	TWEAK Fn14 block 52
CN(C)/C=C1\C=C2C(=O)c3ccccc3N2C1=O	none
CCOC(=O)N1CCN(C(=O)c2ccc3c(c2)N(C)C(=O)/C(=C\c2ccc(OCC)c(OC)c2)S3)CC1	Peg3 prom inh 53
CN(C)/C=C/C(=O)/C=C/c1ccc(Cl)cc1	none
O=C(CCNC(=O)N1CC(=O)Nc2ccccc21)Nc1ccc(F)c(Cl)c1	none
O=C(NCCCN=C1NS(=O)(=O)c2ccccc21)c1ccncc1	none
COc1ccc(CC(N)c2csc(NC(=O)c3cc(C(C)(C)C)nn3Cc3ccccc3)n2)cc1 (configuration not stated)	CF NFkB block 57.9, KKLEB cytotox -51.8, Peg3 prom inh 99.7
O=C1Nc2cc(C(=O)NCCCN3CCCC3)ccc2S/C1=C\c1ccccc1	Peg3 prom inh 91
Cc1ccccc1CNC(=O)C1CCC(=O)N(Cc2cccc(F)c2)C1 (configuration not stated)	none
O=C(N/N=C/c1ccccc1Br)c1cccc(S(=O)(=O)N2CCOCC2)c1	none
Cc1[nH]c2ccc(Br)cc2c(=S)c1C/C=C/Cl	none
CNC(=O)[C@H]1O[C@@H](n2cnc3c(NCc4cccc(I)c4)ncnc32)[C@H](O)[C@@H]1O	none
CN(C)c1ccc(C2Nc3ccccc3C(=O)N2CCCN2CCOCC2)cc1 (configuration not stated)	TWEAK Fn14 block 56
COC(=O)C1CCN(C(=O)Cn2nnc(-c3ccccc3)n2)CC1	none
COc1cc(/C=N/NC(=O)COc2cccc(F)c2)ccc1OS(=O)(=O)c1ccc(C)cc1	TWEAK Fn14 block 51
CN(C)Cc1c(C(=O)N/N=C/c2ccc(OCc3ccc(F)cc3)cc2)nnn1-c1nonc1N	none
COc1ccc(N2CCN(C(=O)c3ccc4c(=O)n(CCc5ccc(OC)c(OC)c5)c(=O)[nH]c4c3)CC2)cc1	TWEAK Fn14 block 58.5
CN1CCCC(CC2c3ccccc3Sc3ccccc32)C1 (configuration not stated)	Peg3 prom inh 60
COC(=O)c1ccc(NCc2c(O)ccc(O)c2Br)cc1Cl	TWEAK Fn14 block 80
CC1CCc2c(sc(NC(=O)Cn3cnc([N+](=O)[O-])n3)c2C(N)=O)C1 (configuration not stated)	none
CSc1nnc(-c2ccccc2)o1	none
Cc1ccc2c(c1)N(CC(=O)NCCCN1CCCC1)C(=O)CO2	none
COc1ccc(-c2nc3c(c(=O)c4ccccc4n3C)c(=O)n2Cc2ccccc2)cc1	none
CN1CCN(CCCNC(=O)c2ccc(/C=C3\Sc4ccccc4N(Cc4ccccc4F)C3=O)cc2)CC1	Peg3 prom inh 74.3
CCN(CC)c1ccc(/C=N/NC(=O)c2ccco2)cc1	TWEAK Fn14 block 64
O=C(NC1CC1)C1=C[C@H](c2coc3ccccc3c2=O)C[C@H](OCc2ccc(CO)cc2)O1	none
Cc1c(C(=O)NCc2ccc(C(F)(F)F)cc2)sc(=O)n1Cc1cccc(F)c1	none
COc1ccc(-c2c(C)nc3c(-c4ccccn4)cnn3c2N)cc1	TROY signal inh 58.6, TWEAK Fn14 block 55.7
CCCC(=O)N1CCN(c2ccc(NC(=O)c3ccc(N4CCCC4)c([N+](=O)[O-])c3)cc2Cl)CC1	none
O=C(/C=C/c1ccc(O)c(O)c1)c1ccccc1O	none
CC(C)c1ccc(-c2cc(C(=O)NN3CCN(C)CC3)c3ccccc3n2)cc1	none
C=CCOc1c(Cl)cc(CNc2ccc3[nH]c(=O)[nH]c3c2)cc1OC	none
O=C(N/N=C/c1cccc(O)c1)c1ccc(NC(=O)C2CCCCC2)cc1	none
Cc1ccc(NC(=O)C2CCCC2)cc1Cl	none
CCOP(=O)(NC12CC3CC(CC(C3)C1)C2)NC12CC3CC(CC(C3)C1)C2	none
CCOc1cccc(C(=O)Nc2cccc(-c3nnc(-c4ccccc4)o3)c2)c1	Peg3 prom inh 75.8
O=C1S/C(=C\c2ccc(O)c([N+](=O)[O-])c2)C(=O)N1c1ccccc1Cl	TROY signal inh 53.5
CC(=O)c1ccc(N=Nc2ccc(C)cc2)cc1	TROY signal inh 61, TWEAK Fn14 block 68
COc1ccc(-c2csc(NC(=O)c3c(C)noc3C)n2)cc1F	TROY signal inh 77
O=C(Nc1cccc(C(F)(F)F)c1)Nc1nnc([C@@H]2C[C@H](O)[C@@H](CO)O2)s1	TWEAK Fn14 block 55
COC(=O)[C@]12CCCCC=C1N(CCC1=CCCCC1)C(=O)[C@H](CC(=O)NCc1cccs1)C2	none (no result: CF NFkB block, KKLEB cytotox, Peg3 prom inh)
NC(=O)c1ccccc1N/C=C/C(=O)c1ccc(Cl)cc1Cl	KKLEB cytotox -64.7
COc1ccc(C(=O)NCCCN2CCOCC2)cc1OC	none
COc1ccc(-n2nc3cc(C)c(NC(C)=O)cc3n2)cc1	TROY signal inh 57, TWEAK Fn14 block 75
CN=C(Nc1ccccc1)SC1CC(=O)N(c2ccc(C(=O)OC)cc2)C1=O (configuration not stated)	none
CC(C)Oc1ccc(C(=O)N2CCC(CCC(=O)NC3CC3)CC2)cc1	none
O=C(N/N=C/c1ccc(OC(F)F)cc1)c1cccc(S(=O)(=O)N2CCOCC2)c1	TWEAK Fn14 block 71
O=C(NC1CCCCC1)C(c1ccccc1)N(Cc1ccco1)C(=O)c1csnn1 (configuration not stated)	TWEAK Fn14 block 63.6
CCN(CCCNS(=O)(=O)c1ccc2c(c1)oc(=O)n2C)c1cccc(C)c1	none
CCN(CC)CCNC(=O)c1ccc(NC(=O)c2ccc(Cl)c(S(=O)(=O)N3CCCCCC3)c2)cc1	Peg3 prom inh 88
Cc1cccc(-n2c(C)c(-c3ccccc3)[nH]c2=S)c1	none
